# JMJD2E inh – inhibitors of human JMJD2E histone demethylase; AID 2147; JMJD2E catalytic domain, FDH-coupled NADH fluorescence (FDH is formaldehyde dehydrogenase); 1.6% of 230,000 active; B2RXH2; Potency, µM (highest dose often 57.1 µM), actives largely listed as inhibitors; active = well fitted inhibition curve with a large enough effect, not every such curve was filed as active; inconclusive = small, poorly fitted or top-dose-only effect, or another doubt; inactive = no such curve, though single readings can be large or run the other way; note: nearly all actives have a fitted effect of over 50% in size
# L3MBTL1 block – L3MBTL1 (human) inhibition | Potency, µM (series often up to 57.1 µM), hits mostly inhibitors | 0.66% of 230,000 active | Q9Y468 | AlphaScreen L3MBTL1–H3K9me1 peptide binding; note: nearly all actives have a fitted effect of over 60% in size
# Target sequence (Q9Y468 whole entry, looked up): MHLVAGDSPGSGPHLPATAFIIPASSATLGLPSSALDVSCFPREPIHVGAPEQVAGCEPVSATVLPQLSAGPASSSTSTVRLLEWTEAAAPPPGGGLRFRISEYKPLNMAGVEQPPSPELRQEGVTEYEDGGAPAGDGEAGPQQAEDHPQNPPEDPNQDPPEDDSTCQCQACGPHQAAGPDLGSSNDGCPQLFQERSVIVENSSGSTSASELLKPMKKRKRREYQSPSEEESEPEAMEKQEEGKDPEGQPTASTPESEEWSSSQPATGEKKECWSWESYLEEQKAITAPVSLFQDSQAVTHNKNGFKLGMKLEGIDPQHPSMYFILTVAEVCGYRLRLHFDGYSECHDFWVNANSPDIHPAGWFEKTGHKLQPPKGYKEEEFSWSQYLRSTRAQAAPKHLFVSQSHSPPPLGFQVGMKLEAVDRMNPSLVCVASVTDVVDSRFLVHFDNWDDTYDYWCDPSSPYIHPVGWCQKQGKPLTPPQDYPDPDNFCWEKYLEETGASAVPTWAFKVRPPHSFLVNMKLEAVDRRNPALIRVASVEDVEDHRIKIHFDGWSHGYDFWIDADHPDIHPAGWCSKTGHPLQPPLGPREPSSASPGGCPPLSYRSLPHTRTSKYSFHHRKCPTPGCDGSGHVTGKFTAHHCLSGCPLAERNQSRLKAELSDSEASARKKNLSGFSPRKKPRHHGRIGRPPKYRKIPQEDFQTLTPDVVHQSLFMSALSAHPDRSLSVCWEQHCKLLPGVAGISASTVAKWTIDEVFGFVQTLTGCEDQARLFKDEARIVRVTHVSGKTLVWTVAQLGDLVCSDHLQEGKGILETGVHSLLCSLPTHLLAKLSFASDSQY
#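 Displacement of a biotinylated histone H3(1-15) peptide monomethylated at Lys9 (75 nM) from L3MBTL1 (50 nM) was measured by AlphaScreen after a 30 min room-temperature compound incubation; cefsulodin titration served as intraplate control.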
# HP1b chromo inh – inhibitors of HP1-beta chromodomain binding to methylated histone tails | P83916 | AlphaScreen HP1-beta / biotin-H3K9me3 peptide binding | Potency, µM (titrated, usually from 114 µM), usual class: inhibitors | 0.56% of 390,000 active | AID 540317; note: nearly all actives have a fitted effect of over 70% in size
#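 HP1-beta protein (50 nM final) preincubated 30 min at room temperature with biotinylated H3(1-18)K9me3 peptide (50 nM) in PBS pH 7.4, 0.01% Tween-20, then compound added for 30 min. AlphaScreen streptavidin donor/nickel chelate acceptor beads (10 ug/mL final), 30 min dark, luminescence read.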
# BAZ2B block – inhibitors of human BAZ2B bromodomain; Potency, µM (doses to about 114 µM), usual class: inhibitors; AID 504333; AlphaScreen BAZ2B-H3K14Ac peptide displacement; Q9UIF8; 4.4% of 360,000 active; note: nearly all actives have a fitted effect of over 60% in size
#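 AlphaScreen luminescence quantifies BAZ2B engagement of H3K14Ac peptide; the protein and biotinylated peptide are both at 50 nM final, buffer PBS pH 7.4 with 0.01% Tween-20, all steps at room temperature.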
# JMJD2A Tudor inh – inhibitors of human JMJD2A Tudor domain | O75164 | AlphaScreen JMJD2A-Tudor / H3K4me3 peptide binding | Potency, µM (top dose mostly 114 µM), usual class: inhibitors | 4.4% of 390,000 active; note: nearly all actives have a fitted effect of over 50% in size
# PI5P4K alpha inh – blocks human PI5P4K alpha kinase activity. PI5P4Kalpha enzyme, ADP-Glo luminescence, 60 min; stronger effect = lower value. 1.2% of 330,000 active. max response, %; active = max response of -50% or lower; inconclusive = between -30% and -50%; inactive = -30% or higher; note: value at the top dose of about 77 µM
#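 qHTS, 1536-well: enzyme/substrate mix, compound by pin tool, 5 microM ATP final; RT 60 min; ADP-Glo reagents 1 (45 min) then 2 (30 min); luminescence.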
# Hits are given with their value; n = inactive; u = inconclusive; x = not tested or not shown. An excerpt weighted towards active compounds, which were near 5.7% of everything screened. Unless noted, calls come from the whole dose curve; as a rule, active = well fitted inhibition curve with a large enough effect; inconclusive = small, poorly fitted or top-dose-only effect; inactive = no such curve, though single readings can be large or run the other way.
SMILES,JMJD2E inh,L3MBTL1 block,HP1b chromo inh,BAZ2B block,JMJD2A Tudor inh,PI5P4K alpha inh
S=c1[nH]ccn1-c1ccccc1Cl,n,n,n,n,22µM,n
O=c1[nH]c(/C=C\c2cccs2)nc(O)c1[N+](=O)[O-],n,u,n,n,u,-66
O=C(Nc1cc(C(F)(F)F)ccc1Cl)C(O)Cc1ccccc1 (stereo unspecified),x,x,x,x,n,x
Oc1c(Cl)cc(Cl)cc1/C=N/NC(=S)NC1CC2C=CC1C2 (stereo unspecified),u,32µM,n,7.9µM,50µM,-61
CCCCCCCC/C=C\CCCCCCCCOC[C@H](COP(=O)([O-])OCC[N+](C)(C)C)OC(C)=O,n,x,x,x,x,x
CN1/C(=C/C=C(C#N)C#N)C=Cc2ccccc21,n,n,n,n,n,n
Nc1nc2cc(S(=O)(=O)NC3=NCCCCC3)ccc2s1,n,x,n,n,n,n
Cc1ccc(CSc2nnc(-n3c(=O)c(C#N)cc4c(=O)n5cc(C)ccc5nc43)s2)cc1,x,x,n,n,n,x
CCCCN(C)C(=O)Cc1c(OC)ccc2cc(Br)ccc12,n,n,u,n,25.1µM,n
Cn1c(=S)[nH]c2cccnc21,n,x,n,n,u,n
O=C(CCN1C(=O)S/C(=C\c2ccccc2)C1=O)NCCCn1ccnc1,x,x,n,n,n,n
CCC(=O)OCCNc1cc(SCCC(=O)OC)c2nonc2c1[N+](=O)[O-],n,n,n,n,n,n
CC(=O)Nc1cccc(NC(=O)CSc2nccn2C2CCCC2)c1,x,x,n,n,n,x
O=S(=O)(c1ccccc1)N1CCN(C(c2ccccc2)c2ccc(OC(F)(F)F)cc2)CC1 (stereo unspecified),x,x,n,n,n,n
O=C(N/N=C/c1ccccc1)c1ccc(NC(=O)c2ccc(F)cc2)cc1,x,x,n,n,n,n
Cc1cccc(Cn2c(CNC(=O)c3ccccc3)nc3ccccc32)c1,x,x,n,n,n,x
Cc1cccc(NC(=O)CCC(=O)N/N=C/c2cc([N+](=O)[O-])ccc2O)c1,10µM,n,u,n,n,n
O=C(CCCSc1nnc(-c2cccs2)n1CC1CCCO1)c1ccccc1 (stereo unspecified),n,x,n,n,79.4µM,n
Cc1cc(C)cc(NC(=S)Nc2cccc3cnccc23)c1,20µM,n,u,u,n,n
CCOC(CNC(=O)c1ccc(N2CCc3ccccc32)c([N+](=O)[O-])c1)OCC,n,u,28.2µM,39.8µM,56.2µM,n
CCOCCCNC(=O)/C(C#N)=C/c1ccc(Cl)c([N+](=O)[O-])c1,20µM,n,u,n,n,n
O=C(NCCN1CCOCC1)C1(C(F)(F)F)C/C(=C/CCO)CCCO1 (stereo unspecified),x,x,n,x,n,x
CCn1c(CC2C(=O)N(C)c3ccccc32)nc2ccccc2c1=O (stereo unspecified),x,x,n,n,n,x
O=C(Nc1ccccc1C(=O)O)c1ccccc1,n,x,n,u,n,x
C=CCN1C(=O)N/C(=C/c2ccc(C)o2)C1=O,18µM,n,n,n,n,n
SMILES,JMJD2E inh,L3MBTL1 block,HP1b chromo inh,BAZ2B block,JMJD2A Tudor inh,PI5P4K alpha inh
CCN(CC)c1ccc(/C=N/n2c(=S)[nH]nc(C)c2=O)cc1,n,n,n,n,n,n
COC(=O)c1ccccc1Nc1ccccc1,n,n,n,n,n,x
CC(=O)N1CCN(c2ccc(NCc3ccc(-c4cccc(Cl)c4)o3)cc2)CC1,x,u,u,x,40µM,x
CCSc1nc2sc3c(c2c2[n+]1CC(CBr)O2)CCCC3 (stereo unspecified),u,n,n,56µM,56µM,n
Cc1ccccc1-c1nc(CS(=O)(=O)CC(=O)NCCCc2ccccc2)c(C)o1,x,x,n,n,n,x
CCCCCCCCCCCCC/C=C\[C@@H](O)[C@@H](N)CO,n,x,x,x,x,x
O=C(NNC(=S)NC(=O)c1ccccc1[N+](=O)[O-])c1ccccc1[N+](=O)[O-],n,x,n,n,n,x
Cn1c(/C(C#N)=C/c2cccc(O)c2)nc2ccccc21,n,n,u,n,22µM,n
Cc1ccc(NS(=O)(=O)c2ccc(-c3cc(C)no3)cc2)c(Br)c1,x,x,n,n,n,x
Fc1ccc(CN2CCc3nc(N4CCN(c5ccccc5F)CC4)ncc3C2)c(F)c1,x,x,n,n,n,x
CCOC(=O)C1=C(CC)Nc2ccccc2N=C1NC(=O)c1ccc(S(=O)(=O)N2CCOCC2)cc1,n,n,n,n,n,n
O=C(Nc1ccccc1Cl)c1ccccc1Oc1ccc(C(F)(F)F)cc1[N+](=O)[O-],n,n,u,u,50.1µM,n
CCNC(=S)N(CCc1c(C)[nH]c2ccccc12)Cc1cc(OC)c(OC)c(OC)c1,n,n,n,50µM,u,n
Cc1ccc(C(=O)Nc2ccc(Oc3ccc(C(=O)O)c(C(=O)O)c3)cc2)cc1C,n,x,n,n,79µM,n
O=C(CCC1CCCC1)N1CCC(N2CCCCCC2)CC1,n,n,u,56.2µM,3.98µM,n
COc1ccc(C)cc1Nc1n[n+](-c2ccccc2)c(-c2ccc(C(=O)O)cc2)s1,x,n,n,40µM,35µM,n
Nc1c2c(=O)oc(-c3ccccc3)cc2nn1-c1ccccc1,u,n,n,n,n,x
COc1ccccc1NC(=S)N(CCc1c(C)[nH]c2ccccc12)Cc1cccs1,n,n,n,n,u,n
CC(Sc1ncn[nH]1)C(=O)NCc1ccccc1 (stereo unspecified),x,x,n,n,n,n
COc1ccccc1NC(=O)C1=C(C)Nc2nc(SCc3cccc(F)c3)nn2C1c1ccc(C(=O)O)cc1 (stereo unspecified),x,n,n,50µM,n,x
Clc1ccc(N=c2ssnc2Cl)nc1,n,u,n,n,n,n
COCCn1c(C)cc(O)c(C(c2ccccc2)N2CCN(CCO)CC2)c1=O (stereo unspecified),x,x,n,n,n,x
COc1ccc(C(=O)N/C(=C\c2cn(S(=O)(=O)N(C)C)c3ccccc23)C(=O)NCCCn2ccnc2)cc1,x,x,n,32µM,u,n
COc1ccc(-n2c(O)c(/C=N/NS(=O)(=O)c3ccc(C)c([N+](=O)[O-])c3)c3ccccc3c2=O)cc1OC,u,n,u,50.1µM,39.8µM,n
COc1ccc(NC(=S)N(CCc2c(C)[nH]c3ccccc23)Cc2cccnc2)cc1,n,n,n,35µM,u,n
O=C(Nc1nc2c(s1)CCCC2)Oc1ccccc1,n,x,n,n,n,n
CCS(=O)(=O)c1ccc2oc(SCC(=O)NC34CC5CC(CC(C5)C3)C4)nc2c1,n,x,n,56µM,n,n

# Screens as filed in PubChem.
